Out of some 5,500 compounds screened, about 2,000 (36%) were called active. Inconclusive results (about 18%) are left out. Cut-off read from the data, not from the text of the source: active = normalized growth mostly below about 0.91 (no sharp cut-off); inconclusive = no clear call, values can overlap the other calls; inactive = mostly above about 0.92. The list shows a part of the results.
Experiment: chemical genetic growth profiling, strain panel (AID 1159580);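 note: tested at 20 µM; growth read once vehicle control cultures reached saturation at 30 °C; 1 = growth at the plate median or of vehicle wells; lower values mean less growth of the strain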
Settings: growth OD

Measured: normalized growth

O=C(OCc1ccccc1)c1ccccc1
active: S. cerevisiae deletion strains, locus YKR001C, strain vps1, active compounds read low 0.789 | S. cerevisiae deletion strains, locus YLR113W, strain HOG1, active compounds read low 0.783 | S. cerevisiae deletion strains, locus YLR262C, strain YPT6 (second series), active compounds read low 0.739 | S. cerevisiae deletion strains, locus YLR320W, strain mms22, active compounds read low 0.835 | S. cerevisiae deletion strains, locus YNL071W, strain lat1, active compounds read low 0.889 | S. cerevisiae deletion strains, locus YNL307C, strain MCK1, active compounds read low 0.798 | S. cerevisiae deletion strains, locus YOR106W, strain vam3, active compounds read low 0.859 | S. cerevisiae deletion strains, locus YOR184W, strain ser1, active compounds read low 0.655 | S. cerevisiae deletion strains, locus YOR231W, strain MKK1, active compounds read low 0.86
inactive: S. cerevisiae deletion strains, locus YKL009W, strain mrt4, active compounds read low 0.934 | S. cerevisiae deletion strains, locus YKL068W, active compounds read low 0.961 | S. cerevisiae deletion strains, locus YKL085W, strain MDH1 (second series), active compounds read low 0.957 | S. cerevisiae deletion strains, locus YKL085W, strain MDH1, active compounds read low 0.957 | S. cerevisiae deletion strains, locus YKL160W, strain elf1, active compounds read low 0.951 | S. cerevisiae deletion strains, locus YKL190W, strain CNB1, active compounds read low 1 | S. cerevisiae deletion strains, locus YKR026C, strain gcn3, active compounds read low 0.954 | S. cerevisiae deletion strains, locus YKR091W, strain srl3, active compounds read low 0.952 | S. cerevisiae deletion strains, locus YLL001W, strain dnm1, active compounds read low 0.945 | S. cerevisiae deletion strains, locus YLL026W, active compounds read low 0.953 | S. cerevisiae deletion strains, locus YLL041C, strain sdh2, active compounds read low 0.965 | S. cerevisiae deletion strains, locus YLR027C, strain aat2, active compounds read low 0.954 | S. cerevisiae deletion strains, locus YLR039C, strain RIC1, active compounds read low 0.83 | S. cerevisiae deletion strains, locus YLR058C, strain SHM2, active compounds read low 0.987 | S. cerevisiae deletion strains, locus YLR102C, strain apc9, active compounds read low 0.969 | S. cerevisiae deletion strains, locus YLR221C, strain rsa3, active compounds read low 0.925 | S. cerevisiae deletion strains, locus YLR258W, strain gsy2, active compounds read low 0.956 | S. cerevisiae deletion strains, locus YLR262C, strain YPT6, active compounds read low 0.839 | S. cerevisiae deletion strains, locus YLR268W, strain sec22, active compounds read low 0.941 | S. cerevisiae deletion strains, locus YLR330W, strain CHS5, active compounds read low 0.982 | S. cerevisiae deletion strains, locus YLR342W, strain FKS1 (second series), active compounds read low 0.906 | S. cerevisiae deletion strains, locus YLR342W, strain FKS1, active compounds read low 0.944 | S. cerevisiae deletion strains, locus YLR357W, strain rsc2, active compounds read low 1.05 | S. cerevisiae deletion strains, locus YLR370C, strain arc18, active compounds read low 0.969 | S. cerevisiae deletion strains, locus YLR371W, strain rom2, active compounds read low 0.966 | S. cerevisiae deletion strains, locus YLR384C, strain iki3, active compounds read low 0.974 | S. cerevisiae deletion strains, locus YLR418C, strain cdc73, active compounds read low 0.885 | S. cerevisiae deletion strains, locus YML016C, strain PPZ1, active compounds read low 0.991 | S. cerevisiae deletion strains, locus YML032C, strain rad52, active compounds read low 0.948 | S. cerevisiae deletion strains, locus YML120C, strain ndi1, active compounds read low 0.939 | S. cerevisiae deletion strains, locus YML124C, strain tub3, active compounds read low 0.969 | S. cerevisiae deletion strains, locus YMR058W, strain fet3, active compounds read low 0.952 | S. cerevisiae deletion strains, locus YMR078C, strain ctf18, active compounds read low 0.957 | S. cerevisiae deletion strains, locus YMR125W, strain sto1, active compounds read low 0.966 | S. cerevisiae deletion strains, locus YMR129W, active compounds read low 0.967 | S. cerevisiae deletion strains, locus YMR205C, strain PFK2, active compounds read low 0.899 | S. cerevisiae deletion strains, locus YMR223W, strain ubp8, active compounds read low 0.925 | S. cerevisiae deletion strains, locus YMR231W, strain pep5, active compounds read low 0.984 | S. cerevisiae deletion strains, locus YMR263W, strain SAP30, active compounds read low 0.981 | S. cerevisiae deletion strains, locus YMR307W, strain GAS1, active compounds read low 1.06 | S. cerevisiae deletion strains, locus YNL067W, strain RPL9B, active compounds read low 0.954 | S. cerevisiae deletion strains, locus YNL128W, strain TEP1, active compounds read low 0.989 | S. cerevisiae deletion strains, locus YNL183C, strain NPR1, active compounds read low 0.868 | S. cerevisiae deletion strains, locus YNL209W, strain ssb2, active compounds read low 0.968 | S. cerevisiae deletion strains, locus YNL233W, strain BNI4, active compounds read low 0.931 | S. cerevisiae deletion strains, locus YNL248C, strain rpa49, active compounds read low 0.905 | S. cerevisiae deletion strains, locus YNL250W, strain rad50, active compounds read low 0.987 | S. cerevisiae deletion strains, locus YNL271C, strain bni1, active compounds read low 0.95 | S. cerevisiae deletion strains, locus YNL298W, strain CLA4, active compounds read low 0.954 | S. cerevisiae deletion strains, locus YNL322C, strain KRE1 (second series), active compounds read low 0.973 | S. cerevisiae deletion strains, locus YNL322C, strain KRE1, active compounds read low 0.989 | S. cerevisiae deletion strains, locus YNR049C, strain mso1, active compounds read low 0.954 | S. cerevisiae deletion strains, locus YNR052C, strain pop2, active compounds read low 1 | S. cerevisiae deletion strains, locus YOL006C, strain TOP1, active compounds read low 0.725 | S. cerevisiae deletion strains, locus YOL012C, strain htz1 1.34 | S. cerevisiae deletion strains, locus YOL147C, strain pex11, active compounds read low 0.974 | S. cerevisiae deletion strains, locus YOR001W, strain rrp6, active compounds read low 0.916 | S. cerevisiae deletion strains, locus YOR061W, strain CKA2, active compounds read low 0.988 | S. cerevisiae deletion strains, locus YOR069W, strain VPS5, active compounds read low 0.991 | S. cerevisiae deletion strains, locus YOR070C, strain gyp1, active compounds read low 0.965 | S. cerevisiae deletion strains, locus YOR080W, strain dia2, active compounds read low 0.985 | S. cerevisiae deletion strains, locus YOR083W, strain WHI5, active compounds read low 0.97 | S. cerevisiae deletion strains, locus YOR136W, strain idh2, active compounds read low 0.987 | S. cerevisiae deletion strains, locus YOR144C, strain elg1, active compounds read low 0.974 | S. cerevisiae deletion strains, locus YOR265W, strain rbl2, active compounds read low 0.957 | S. cerevisiae deletion strains, locus YOR270C, strain vph1, active compounds read low 0.927 | S. cerevisiae deletion strains, locus YOR290C, strain snf2, active compounds read low 0.941 | S. cerevisiae deletion strains, locus YOR316C, strain cot1, active compounds read low 0.974 | S. cerevisiae deletion strains, locus YPL051W, strain arl3, active compounds read low 0.96 | S. cerevisiae deletion strains, locus YPL078C, strain atp4, active compounds read low 0.933 | S. cerevisiae deletion strains, locus YPL106C, strain sse1, active compounds read low 1 | S. cerevisiae deletion strains, locus YPL240C, strain hsp82, active compounds read low 0.958 | S. cerevisiae deletion strains, locus YPL241C, strain CIN2, active compounds read low 0.99 | S. cerevisiae deletion strains, locus YPL256C, strain CLN2, active compounds read low 0.832 | S. cerevisiae deletion strains, locus YPR119W, strain clb2, active compounds read low 0.975 | S. cerevisiae deletion strains, locus YPR141C, strain kar3, active compounds read low 0.949 | S. cerevisiae deletion strains, locus YPR163C, strain tif3, active compounds read low 0.975 | S. cerevisiae deletion strains, locus YPR167C, strain met16, active compounds read low 0.96 | S. cerevisiae deletion strains, strain wtn01, active compounds read low 0.928 | S. cerevisiae strains, strain wild type, active compounds read low 0.984
